Inconclusive results are not listed. Calls of active or inactive are those of the source. Unless noted, calls follow the shape of the full dose curve.
Assays:
[1] = Nuclear factor erythroid 2-related factor 2/antioxidant responsive element (Nrf2/ARE) small molecule agonists: qHTS cell viability counter screen in human keratinocytes (AID 1919968; active = well fitted curve in the direction sought with a large enough effect in the repeat runs; an effect the other way counts as inactive or inconclusive; also: nearly all actives have a fitted effect of over 55% in size)
Method in brief: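 HaCaT ARE reporter line, 1,500 cells/well; 5 h settle, 37 C/5% CO2; cpd in DMSO pinned; 23 h exposure; CellTiter-Fluor, 1 h; fluorescence.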

[2] = Nuclear factor erythroid 2-related factor 2/antioxidant responsive element (Nrf2/ARE) small molecule agonists: luciferase reporter gene qHTS assay in human keratinocytes (AID 1919969); also: nearly all actives have a fitted effect of over 35% in size; also: potency is read from the fitted curve at half-maximal effect
[3] = biological target: Gonadotropin-releasing hormone receptor (Homo sapiens) (UniProt P30968); assay: Human gonadotropin-releasing hormone receptor (GnRHR) small molecule agonists, calcium flux assay in GnRHR-HEK293 cells (AID 1920063); also: nearly all actives have a fitted effect of over 35% in size
Method in brief: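 GnRHR-HEK293, 1500 cells/well, 18 h 37 C/5% CO2; Ca dye 1 h 37 C; cpd pinned (DMSO), agonist mode; kinetic FL 480/540, 3 min, 1 s reads; 15 conc, n=3.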

[4] = biological target: KiSS-1 receptor (Homo sapiens) (UniProt Q969F8); assay: Human kisspeptin (KISS1R) small molecule agonists, calcium flux assay in KISS1R-HEK293 cells (AID 1920064; active = well fitted curve in the direction sought with a large enough effect in the repeat runs; an effect the other way counts as inactive or inconclusive)
Method in brief: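 Stable human KISS1R HEK293 line; 18 h plating, 37 C/5% CO2; calcium dye 1 h 37 C; compound pin transfer; kinetic fluorescence Ex/Em 480/540, 3 min.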

[5] = G protein-coupled receptor (GPCR) small molecule agonists, calcium flux assay: HEK293 wild type cell line counter screen (AID 1920065)
Method in brief: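 Kinetic fluorescence at Ex/Em 480/540, recorded every second over 3 min, served as the read-out after compound addition. Each compound was tested at 15 concentrations in triplicate on cells pre-loaded with calcium dye for 1 h.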

[6] = p53 small molecule agonists, cell-based qHTS assay with rat liver microsomes: qHTS cell viability counter screen (AID 1963580); also: nearly all actives have a fitted effect of over 45% in size
Method in brief: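 Viability is assessed in parallel with the p53 reporter read: HCT-116 p53RE-bla cells receive compounds plus rat microsomes and NADPH (0.5 mg/mL final apiece), incubate 16 h at 37 C, and then CellTiter-Glo luminescence is recorded.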

[7] = p53 small molecule agonists, cell-based qHTS assay: qHTS cell viability counter screen (AID 1963581); also: nearly all actives have a fitted effect of over 45% in size
Method in brief: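 HCT-116 p53RE-bla cells, 4,000/well, plated 5 h before compound pin transfer; 16 h at 37 C; bla substrate 2 h RT; then CellTiter-Glo, 30 min RT, luminescence.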

[8] = biological target: 5-hydroxytryptamine receptor 2A (Homo sapiens) (UniProt P28223); assay: 5-hydroxytryptamine receptor 2A (HTR2A) small molecule antagonists, cell-based qHTS assay (AID 1963586); also: nearly all actives have a fitted effect of over 45% in size
Method in brief: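 Antagonist-mode intracellular calcium assay: DOI (4 nM) added after 5 min compound pre-incubation at room temperature to dye-loaded HTR2A-CHO cells. Fluorescence followed for 3 min, sampled every second.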

[9] = biological target: 5-hydroxytryptamine receptor 2A (Homo sapiens) (UniProt P28223); assay: 5-hydroxytryptamine receptor 2A (HTR2A) small molecule agonists, cell-based qHTS assay (AID 1963587); also: nearly all actives have a fitted effect of over 30% in size
Method in brief: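 CHO cells stably expressing human HTR2A, plated 18 h, loaded with calcium dye 1 h at 37 C. Agonist mode: compounds added and intracellular calcium fluorescence recorded kinetically for 2 min at 1 sec intervals.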

[10] = biological target: Muscarinic acetylcholine receptor M1 (Homo sapiens) (UniProt P11229); assay: Cholinergic receptor muscarinic 1 (CHRM1) small molecule antagonists, cell-based qHTS assay (AID 1963588); also: nearly all actives have a fitted effect of over 40% in size
Method in brief: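 CHRM1-CHO calcium-flux assay, antagonist mode. Cells were seeded 18 h, dye-loaded 1 h at 37 C and given compound for 5 min at RT, then acetylcholine was added at 50nM. FDSS fluorescence was read 3 min; 15 concentrations, three runs.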

[11] = cAMP Responsive Elements (CRE) small molecule antagonists, cell-based qHTS assay (AID 1963591; active = well fitted inhibition curve with a large enough effect in the signal ratio in the repeat runs, not every such curve was filed as active; the % refers to the signal ratio)
Method in brief: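 Beta-lactamase reporter read by FRET substrate (LiveBLAzer B/G) after 2 h at room temperature. CRE-bla HEK293T cells had received compound plus 0.25 uM (final) NKH477 for 3 h at 37 °C.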

[12] = biological target: Beta-2 adrenergic receptor (Homo sapiens) (UniProt P07550); assay: Adrenergic beta2 receptor (ADRB2) small molecule antagonists, cell-based qHTS assay (AID 1963592); also: series mostly up to about 92 µM; nearly all actives have a fitted effect of over 50% in size
Method in brief: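 Cells (CHO, stable ADRB2 overexpression) incubated 18-20hr at 37C; compounds added from DMSO; agonist mix (1nM isoproterenol, 100uM IBMX, 25uM Ro-20-1724) added; 0.5hr RT; d2-cAMP and anti-cAMP-cryptate added; 1hr RT; 665/615 nm read.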

[13] = biological target: D(2) dopamine receptor (Homo sapiens) (UniProt P14416); assay: Dopamine D2 receptor (DRD2) small molecule agonists, cell-based qHTS assay (AID 1963594); also: nearly all actives have a fitted effect of over 35% in size
Method in brief: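 HEK293 cells stably expressing human DRD2, pre-treated with PDE inhibitor Ro20-1724 (0.1 mM final) and compound 10 min at room temperature, then stimulated with NKH477 (200nM […]) for 30 min. cAMP read by HTRF (665/620 nm).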

[14] = biological target: D(2) dopamine receptor (Homo sapiens) (UniProt P14416); assay: Dopamine D2 receptor (DRD2) small molecule antagonists, cell-based qHTS assay (AID 1963595; active = well fitted inhibition curve with a large enough effect in the signal ratio in the repeat runs, with a control signal flat; the % refers to the signal ratio)
Method in brief: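 Cells were plated and grown for 24 h at 37 °C. Ro20-1724 (0.1 mM final) went in first, then compound for 10 min. NKH477 (200 nM) with quinpirole (12 nM) followed for 30 min at RT, then HTRF detection reagents for 1 h.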

[15] = p53 small molecule agonists, cell-based qHTS assay with human liver microsomes: qHTS cell viability counter screen (AID 1963579); also: nearly all actives have a fitted effect of over 45% in size
Method in brief: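 HLM-supplemented (0.5 mg/mL final) and NADPH-supplemented (0.5 mg/mL final) p53RE-bla cultures, 4,000 cells per well, were dosed with compounds in DMSO for 16 h at 37 C; luminescent ATP detection (CellTiter-Glo, 30 min, room temperature) quantified surviving cells.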

[16] = biological target: Muscarinic acetylcholine receptor M1 (Homo sapiens) (UniProt P11229); assay: Cholinergic receptor muscarinic 1 (CHRM1) small molecule agonists, cell-based qHTS assay (AID 1963589); also: nearly all actives have a fitted effect of over 35% in size
Method in brief: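 Human M1 in stable CHO line; 18 h plating, 1 h dye load 37 C; cpd added (agonist mode); Ca2+ fluorescence kinetic read, 1 s intervals; 15 conc, 3 runs.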

[17] = cAMP Responsive Elements (CRE) small molecule agonists, cell-based qHTS assay (AID 1963590)
Method in brief: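 HEK 293T CRE-bla, 2,000 cells/well, 18 h preincubation 37 C/5% CO2; cpds (DMSO) pinned, 3 h; LiveBLAzer B/G FRET substrate, 2 h RT.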

[18] = biological target: Beta-2 adrenergic receptor (Homo sapiens) (UniProt P07550); assay: Adrenergic beta2 receptor (ADRB2) small molecule agonists, cell-based qHTS assay (AID 1963593);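 also: CHO cells stably overexpressing human ADRB2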
Method in brief: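 CHO cells stably over-expressing ADRB2 were plated overnight at 37C, then dosed with compounds plus a stimulation mix containing 100uM IBMX and 25uM Ro-20-1724 for 0.5hr at room temperature. cAMP was measured by HTRF competition, 1hr.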
% is scaled to controls: 0 for no effect and ±100 for the full control effect.

D(2) dopamine receptor (Homo sapiens), sequence (P14416 whole entry, looked up): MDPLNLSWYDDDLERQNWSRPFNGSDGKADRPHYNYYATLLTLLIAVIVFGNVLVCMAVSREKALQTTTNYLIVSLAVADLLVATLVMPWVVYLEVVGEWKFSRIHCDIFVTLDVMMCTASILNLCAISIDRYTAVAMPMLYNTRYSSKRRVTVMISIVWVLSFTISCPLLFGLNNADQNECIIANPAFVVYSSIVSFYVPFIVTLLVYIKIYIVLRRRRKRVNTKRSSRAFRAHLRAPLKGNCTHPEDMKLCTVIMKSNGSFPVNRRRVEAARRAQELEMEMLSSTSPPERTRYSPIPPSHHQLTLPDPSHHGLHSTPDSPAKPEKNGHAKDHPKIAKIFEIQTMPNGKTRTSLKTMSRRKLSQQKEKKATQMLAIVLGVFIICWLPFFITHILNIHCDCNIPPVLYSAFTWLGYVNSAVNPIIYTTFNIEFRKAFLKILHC
KiSS-1 receptor (Homo sapiens), sequence (Q969F8 whole entry, looked up): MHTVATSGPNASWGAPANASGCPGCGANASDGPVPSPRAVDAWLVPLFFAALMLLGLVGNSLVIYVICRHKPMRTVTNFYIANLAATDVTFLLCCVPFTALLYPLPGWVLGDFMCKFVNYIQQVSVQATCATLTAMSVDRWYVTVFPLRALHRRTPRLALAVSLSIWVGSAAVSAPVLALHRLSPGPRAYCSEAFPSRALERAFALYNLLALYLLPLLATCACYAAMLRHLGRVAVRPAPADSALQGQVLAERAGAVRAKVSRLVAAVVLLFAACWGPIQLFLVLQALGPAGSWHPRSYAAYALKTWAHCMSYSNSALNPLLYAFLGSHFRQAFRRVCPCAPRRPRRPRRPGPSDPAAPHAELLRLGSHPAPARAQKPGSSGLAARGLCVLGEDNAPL
Beta-2 adrenergic receptor (Homo sapiens), sequence (P07550 whole entry, looked up): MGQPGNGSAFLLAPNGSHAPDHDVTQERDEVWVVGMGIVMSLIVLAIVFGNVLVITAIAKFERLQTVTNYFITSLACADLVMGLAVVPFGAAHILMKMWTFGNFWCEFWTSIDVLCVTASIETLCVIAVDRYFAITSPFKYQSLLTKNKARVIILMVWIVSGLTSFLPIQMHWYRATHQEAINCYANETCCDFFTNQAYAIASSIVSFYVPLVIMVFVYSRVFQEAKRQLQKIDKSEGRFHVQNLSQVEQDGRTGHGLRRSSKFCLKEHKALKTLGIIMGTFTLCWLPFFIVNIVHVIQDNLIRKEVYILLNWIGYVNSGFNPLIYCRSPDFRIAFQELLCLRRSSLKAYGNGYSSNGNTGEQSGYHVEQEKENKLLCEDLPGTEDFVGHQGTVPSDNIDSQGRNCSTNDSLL
Gonadotropin-releasing hormone receptor (Homo sapiens), sequence (P30968 whole entry, looked up): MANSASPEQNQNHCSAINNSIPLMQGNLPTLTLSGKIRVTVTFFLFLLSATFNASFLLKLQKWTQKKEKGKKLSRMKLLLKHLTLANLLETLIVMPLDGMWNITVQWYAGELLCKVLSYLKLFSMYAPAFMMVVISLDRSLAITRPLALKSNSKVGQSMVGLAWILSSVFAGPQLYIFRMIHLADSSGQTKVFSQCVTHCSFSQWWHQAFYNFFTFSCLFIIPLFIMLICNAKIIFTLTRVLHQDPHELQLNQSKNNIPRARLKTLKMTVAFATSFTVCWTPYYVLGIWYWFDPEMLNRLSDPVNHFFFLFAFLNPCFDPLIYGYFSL
Muscarinic acetylcholine receptor M1 (Homo sapiens), sequence (P11229 whole entry, looked up): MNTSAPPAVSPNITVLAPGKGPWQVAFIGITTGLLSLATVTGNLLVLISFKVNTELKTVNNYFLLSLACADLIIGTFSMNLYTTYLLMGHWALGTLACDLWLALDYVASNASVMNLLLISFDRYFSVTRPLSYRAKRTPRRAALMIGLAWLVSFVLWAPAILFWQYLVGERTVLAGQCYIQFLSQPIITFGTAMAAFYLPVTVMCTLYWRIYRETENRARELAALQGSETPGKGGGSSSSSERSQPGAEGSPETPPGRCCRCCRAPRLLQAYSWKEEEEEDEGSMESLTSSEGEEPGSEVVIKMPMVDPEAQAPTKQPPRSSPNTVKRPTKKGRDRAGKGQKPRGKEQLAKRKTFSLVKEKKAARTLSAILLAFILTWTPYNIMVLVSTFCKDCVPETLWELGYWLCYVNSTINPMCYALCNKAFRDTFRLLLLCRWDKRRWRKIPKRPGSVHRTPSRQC
5-hydroxytryptamine receptor 2A (Homo sapiens), sequence (P28223 whole entry, looked up): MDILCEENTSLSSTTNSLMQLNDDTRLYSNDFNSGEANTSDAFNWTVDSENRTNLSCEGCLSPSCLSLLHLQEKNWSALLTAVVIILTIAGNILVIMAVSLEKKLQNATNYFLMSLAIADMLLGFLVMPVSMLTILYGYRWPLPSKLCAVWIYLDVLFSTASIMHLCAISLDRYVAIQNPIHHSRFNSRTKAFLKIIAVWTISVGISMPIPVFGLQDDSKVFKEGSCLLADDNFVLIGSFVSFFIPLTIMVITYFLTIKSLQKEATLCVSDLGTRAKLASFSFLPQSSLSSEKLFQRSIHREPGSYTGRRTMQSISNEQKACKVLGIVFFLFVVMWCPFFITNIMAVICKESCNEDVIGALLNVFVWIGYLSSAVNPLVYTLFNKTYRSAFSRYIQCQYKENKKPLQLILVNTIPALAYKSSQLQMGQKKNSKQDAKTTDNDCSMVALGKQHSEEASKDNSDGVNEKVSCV

O=C(c1ccccc1)c1ccc(O)cc1
inactive: Potency [1] | Potency [2] | Potency [3] | Potency [4] | Potency [5] | Potency [6] | Potency [7] | Potency [8] | Potency [9] | Potency [10] | Potency [11] | Potency [12] | Potency [13] | Potency [14]

Cc1ccc(C(C)C)cc2c(C)ccc1-2
inactive: Potency [1] | Potency [2] | Potency [3] | Potency [4] | Potency [5] | Potency [15] | Potency [7] | Potency [8] | Potency [9] | Potency [16] | Potency [17] | Potency [12] | Potency [13]

COc1cc(C(C)(C)C)c(O)c(C(C)(C)C)c1
inactive: Potency [1] | Potency [3] | Potency [4] | Potency [5] | Potency [15] | Potency [7] | Potency [8] | Potency [9] | Potency [16] | Potency [12] | Potency [18] | Potency [13]
active: Potency [2] 48.6 µM

CC1=Nc2ccccc2C1(C)C
active: Potency [2] 43.3 µM
inactive: Potency [1] | Potency [3] | Potency [4] | Potency [5] | Potency [15] | Potency [8] | Potency [9] | Potency [10] | Potency [16] | Potency [11] | Potency [12] | Potency [18] | Potency [13] | Potency [14]

Clc1sc(Cl)c(Cl)c1Cl
inactive: Potency [1] | Potency [2] | Potency [3] | Potency [4] | Potency [5] | Potency [6] | Potency [7] | Potency [8] | Potency [9] | Potency [10] | Potency [16] | Potency [17] | Potency [11] | Potency [12] | Potency [18] | Potency [13] | Potency [14]

Brc1c2ccccc2c(Br)c2ccccc12
inactive: activity change, negative = cytotoxicity [1] 9.04% [at 8.39 µM] | activity, positive = activation [2] -5.36% [at 8.39 µM] | activity change [3] -0.0865% [at 5.22 µM, hits give high values] | activation [4] 0.391% [at 6.97 µM] | activation [5] -0.151% [at 5.23 µM] | activity change, negative = cytotoxicity [15] 1.01% [at 5.99 µM] | activity change, negative = cytotoxicity [7] 12.6% [at 5.99 µM] | activity, negative = inhibition [8] 33.2% [at 5.62 µM] | activation [9] 0.903% [at 7.02 µM] | activity, negative = inhibition [10] -2.59% [at 5.58 µM] | activation [17] 1.87% [at 8.39 µM] | activity change, negative = inhibition [11] 2.05% [at 8.39 µM] | activity change, negative = inhibition [12] -10.4% [at 8.39 µM] | activation [18] 3.4% [at 8.39 µM] | activation [13] 2.55% [at 8.39 µM] | activity change, negative = inhibition [14] -0.559% [at 8.38 µM]

CC1=CC(=O)CCC1
inactive: Potency [1] | Potency [2] | Potency [3] | Potency [4] | Potency [5] | Potency [15] | Potency [7] | Potency [8] | Potency [9] | Potency [10] | Potency [16] | Potency [17] | Potency [11] | Potency [12] | Potency [13] | Potency [14]

CCO[C@H](Cc1ccc(OCCc2ccc(OS(C)(=O)=O)cc2)cc1)C(=O)O
inactive: Potency [1] | Potency [2] | Potency [3] | Potency [4] | Potency [5] | Potency [15] | Potency [7] | Potency [9] | Potency [10] | Potency [16] | Potency [17] | Potency [11] | Potency [12] | Potency [13]

Reference: PubChem BioAssay (Tox21)
